Data taken from PubChem BioAssay (Tox21).
The source made the active and inactive calls. Unless noted, calls follow the shape of the dose curve; as a rule, active = well fitted curve in the direction sought with a large enough effect in the repeat runs; inconclusive = weak or mixed curves; inactive = no such curve, though single readings can be large; an effect the other way counts as inactive or inconclusive.

What was measured:
[1] = target: Estrogen receptor (Homo sapiens) (UniProt P03372); test: qHTS assay to identify small molecule antagonists of the estrogen receptor alpha (ER-alpha) signaling pathway (AID 743069; active = well fitted curve in the direction sought with a large enough effect in the signal ratio in the repeat runs, not every such curve was filed as active; inconclusive = weak or mixed curves, or effect the other way; inactive = no such curve, though single readings can be large or run the other way; the % refers to the signal ratio; also: potency is read from the fitted curve at half-maximal effect)
Summary of the method: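 ER-alpha-UAS-bla GripTite HEK293 line; 2% charcoal-stripped FBS overnight; plated, 4 hr 37C/5% CO2; cpd in DMSO + 17beta-estradiol, 18 hr 37C; LiveBLAzer B/G FRET substrate 2 hr RT; fluorescence intensity.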

[2] = qHTS assay to identify small molecule antagonists of the estrogen receptor alpha (ER-alpha) signaling pathway - cell viability counter screen (AID 743074; calls by dose curve;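 also: HEK293 cells carrying ER-alpha-UAS-bla reporter stimulated with 17beta-estradiol; nearly all actives have a fitted effect of over 45% in size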)
[3] = target: Estrogen receptor (Homo sapiens) (UniProt P03372); test: qHTS assay to identify small molecule agonists of the estrogen receptor alpha (ER-alpha) signaling pathway (AID 743075; calls by dose curve;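 also: HEK293 GripTite cells with ER-alpha and UAS-driven beta-lactamase reporter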; also: potency is read from the fitted curve at half-maximal effect)
[4] = target: Estrogen receptor (Homo sapiens) (UniProt P03372); test: qHTS assay to identify small molecule agonists of the estrogen receptor alpha (ER-alpha) signaling pathway using the BG1 cell line (AID 743079); also: nearly all actives have a fitted effect of over 20% in size; also: potency is read from the fitted curve at half-maximal effect
[5] = qHTS assay to identify small molecule antagonists of the estrogen receptor alpha (ER-alpha) signaling pathway using the BG1 cell line - cell viability counter screen (AID 743081);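 also: compound given together with 17beta-estradiol as the ER stimulus; nearly all actives have a fitted effect of over 45% in size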; also: potency is read from the fitted curve at half-maximal effect; as to activity change, negative = cytotoxicity: series mostly up to about 70 µM
Aromatase (Homo sapiens) = Aromatase (Homo sapiens) (UniProt P11511); test: qHTS assay to identify aromatase inhibitors (AID 743083); also: nearly all actives have a fitted effect of over 55% in size; also: potency is read from the fitted curve at half-maximal effect
[6] = qHTS assay to identify aromatase inhibitors - cell viability counter screen (AID 743084);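 also: cells stimulated with testosterone during compound exposure; nearly all actives have a fitted effect of over 55% in size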
[7] = target: Aryl hydrocarbon receptor (Homo sapiens) (UniProt P35869); test: qHTS assay to identify small molecule that activate the aryl hydrocarbon receptor (AhR) signaling pathway (AID 743085); also: nearly all actives have a fitted effect of over 15% in size; also: potency is read from the fitted curve at half-maximal effect;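 as to activation: HG2L7.5c1 human HepG2 liver cells with stably integrated DRE-driven firefly reporter; series mostly up to about 70 µM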
Summary of the method: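 Steps: seed HepG2-AhR-luc cells; allow 5 h at 37C; pin-transfer test compound or vehicle; incubate 24 h at 37C; add viability dye (30 min, 37C) and read fluorescence; add luciferase substrate (30 min, RT) and read luminescence.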

[8] = qHTS assay to identify small molecule that activate the aryl hydrocarbon receptor (AhR) signaling pathway - cell viability counter screen (AID 743086);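 also: HepG2 liver cells carrying the AhR DRE luciferase reporter; series mostly up to about 70 µM; nearly all actives have a fitted effect of over 45% in size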
Summary of the method: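 Cytotoxicity counter screen: CellTiter-Fluor signal (30 min, 37 C) in 4000 HepG2 cells/well carrying the DRE-luciferase reporter, following 24 h compound exposure at 37 C.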

[9] = qHTS assay to identify small molecule antagonists of the peroxisome proliferator-activated receptor gamma (PPARg) signaling pathway - cell viability counter screen (AID 743194); also: nearly all actives have a fitted effect of over 55% in size; also: potency is read from the fitted curve at half-maximal effect
Summary of the method: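 Viability was measured as CellTiter-Glo luminescence in GeneBLAzer PPARg UAS-bla HEK293H cells. These cells had been exposed 17 h at 37 C to compounds together with rosiglitazone at 50 nM final, with the beta-lactamase readout taken in the same wells.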

[10] = qHTS assay for small molecule agonists of the antioxidant response element (ARE) signaling pathway - cell viability counter screen (AID 743203; calls by dose curve; also: nearly all actives have a fitted effect of over 55% in size; also: potency is read from the fitted curve at half-maximal effect)
Summary of the method: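 Cells (ARE-bla HepG2, 2,000/well) receive DMSO-dissolved compounds after a 5 hrs rest. Plates incubate 16 hrs at 37C/5% CO2. CellTiter-Glo luminescence is then recorded after 30 min at room temperature.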

[11] = qHTS assay for small molecule activators of the heat shock response signaling pathway - cell viability counter screen (AID 743209); also: nearly all actives have a fitted effect of over 50% in size; also: potency is read from the fitted curve at half-maximal effect
Summary of the method: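 Quantitative HTS format, Tox21 10K library. HeLa cells carrying an HSE-driven beta-lactamase reporter were treated 5 h at 37 C, then assessed for viability by CellTiter-Glo luminescence.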

[12] = qHTS assay for small molecule activators of the heat shock response signaling pathway (AID 743210; active = well fitted activation curve with a large enough effect in the signal ratio in the repeat runs, with a control signal flat, not every such curve was filed as active; inconclusive = weak or mixed curves; the % refers to the signal ratio;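 also: HeLa cells with beta-lactamase reporter driven by heat shock elements; series mostly up to about 63 µM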)
Summary of the method: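 HeLa HSE-bla cells, overnight plating; cpd in DMSO 5 h, 37 C; LiveBLAzer B/G FRET substrate 2.5 h RT; fluorescence intensity read.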

[13] = target: Peroxisome proliferator-activated receptor gamma (Homo sapiens) (UniProt P37231); test: qHTS assay to identify small molecule antagonists of the peroxisome proliferator-activated receptor gamma (PPARg) signaling pathway (AID 743191; calls by dose curve; also: nearly all actives have a fitted effect of over 30% in size; also: potency is read from the fitted curve at half-maximal effect)
Summary of the method: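 Beta-lactamase reporter under UAS control in HEK293H PPARg-bla cells; compound treatment 17 h at 37C. Read-out: fluorescence intensity after 1 h room-temperature incubation with LiveBLAzer B/G FRET substrate.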

[14] = qHTS assay for small molecule agonists of the antioxidant response element (ARE) signaling pathway (AID 743202; active = well fitted activation curve with a large enough effect in the signal ratio in the repeat runs, not every such curve was filed as active; inconclusive = weak or mixed curves, or effect the other way; inactive = no such curve, though single readings can be large or run the other way; the % refers to the signal ratio; also: potency is read from the fitted curve at half-maximal effect)
Summary of the method: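 Quantitative high-throughput format in HepG2 cells bearing an integrated ARE-beta-lactamase reporter. Compound exposure lasted 16 h at 37 C, and fluorescence was read 2 h after adding LiveBLAzer B/G substrate at room temperature.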

[15] = system: thyroid hormone receptor (rat, GH3 cells); test: qHTS assay to identify small molecule agonists of the thyroid receptor (TR) signaling pathway (AID 743066; calls by dose curve)
[16] = qHTS assay to identify small molecule antagonists of the thyroid receptor (TR) signaling pathway (AID 743065); also: nearly all actives have a fitted effect of over 55% in size; also: potency is read from the fitted curve at half-maximal effect
Summary of the method: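 Antagonism measured as loss of luciferase signal in GH3 cells stably carrying a TRE-luciferase reporter, co-treated with compound and T3 (1 nM final) for 23.5 h at 37 C. Viability was read in the same well by CellTiter-Fluor.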

[17] = qHTS assay to identify small molecule antagonists of the estrogen receptor alpha (ER-alpha) signaling pathway using the BG1 cell line (AID 743080; calls by dose curve;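 also: BG1 cells stimulated with 17beta-estradiol alongside compound; series mostly up to about 70 µM; nearly all actives have a fitted effect of over 25% in size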)
Summary of the method: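 Endogenous full-length ER-alpha in BG1-Luc-4E2 cells drives a stably integrated 4×ERE luciferase gene; compounds were tested against 17beta-estradiol over 21.5 h, with luminescence and multiplexed viability fluorescence recorded.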

[18] = target: Peroxisome proliferator-activated receptor gamma (Homo sapiens) (UniProt P37231); test: qHTS assay to identify small molecule agonists of the peroxisome proliferator-activated receptor gamma (PPARg) signaling pathway (AID 743094; active = well fitted activation curve with a large enough effect in the signal ratio in the repeat runs, not every such curve was filed as active; inconclusive = weak or mixed curves, or effect the other way; inactive = no such curve, though single readings can be large or run the other way; the % refers to the signal ratio)
Summary of the method: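 Stably transfected HEK293H cells (GeneBLAzer PPARg UAS-bla) were incubated with test substances for 17 h at 37C after a 5 h pre-incubation; beta-lactamase activity was then detected by FRET substrate fluorescence.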
% is scaled to controls: 0 for no effect and ±100 for the full control effect.

Chain of Aryl hydrocarbon receptor (Homo sapiens) (P35869 whole entry, looked up): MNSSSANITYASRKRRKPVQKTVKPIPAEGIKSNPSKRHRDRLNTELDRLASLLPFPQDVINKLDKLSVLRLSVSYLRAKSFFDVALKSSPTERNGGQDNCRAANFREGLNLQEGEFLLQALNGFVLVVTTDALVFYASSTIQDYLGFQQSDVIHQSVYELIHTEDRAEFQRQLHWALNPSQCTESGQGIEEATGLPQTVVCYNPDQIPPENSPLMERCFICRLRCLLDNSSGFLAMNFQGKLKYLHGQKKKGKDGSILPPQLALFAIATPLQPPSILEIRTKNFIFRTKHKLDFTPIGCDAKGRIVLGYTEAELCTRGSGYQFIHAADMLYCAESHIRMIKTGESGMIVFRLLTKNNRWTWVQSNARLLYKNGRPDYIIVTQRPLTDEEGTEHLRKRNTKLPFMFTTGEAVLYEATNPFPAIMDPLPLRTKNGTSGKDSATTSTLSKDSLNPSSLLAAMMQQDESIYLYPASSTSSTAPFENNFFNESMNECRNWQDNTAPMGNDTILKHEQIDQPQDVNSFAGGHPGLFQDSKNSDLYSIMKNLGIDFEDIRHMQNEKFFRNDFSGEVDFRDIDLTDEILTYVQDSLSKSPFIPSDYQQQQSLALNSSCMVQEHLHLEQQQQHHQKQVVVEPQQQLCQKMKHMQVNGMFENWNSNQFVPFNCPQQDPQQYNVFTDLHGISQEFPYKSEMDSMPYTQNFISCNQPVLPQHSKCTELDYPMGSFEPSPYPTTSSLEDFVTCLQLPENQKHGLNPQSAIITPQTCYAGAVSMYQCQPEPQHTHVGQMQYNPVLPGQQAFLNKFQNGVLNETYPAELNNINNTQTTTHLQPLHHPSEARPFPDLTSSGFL
Chain of Peroxisome proliferator-activated receptor gamma (Homo sapiens) (P37231 whole entry, looked up): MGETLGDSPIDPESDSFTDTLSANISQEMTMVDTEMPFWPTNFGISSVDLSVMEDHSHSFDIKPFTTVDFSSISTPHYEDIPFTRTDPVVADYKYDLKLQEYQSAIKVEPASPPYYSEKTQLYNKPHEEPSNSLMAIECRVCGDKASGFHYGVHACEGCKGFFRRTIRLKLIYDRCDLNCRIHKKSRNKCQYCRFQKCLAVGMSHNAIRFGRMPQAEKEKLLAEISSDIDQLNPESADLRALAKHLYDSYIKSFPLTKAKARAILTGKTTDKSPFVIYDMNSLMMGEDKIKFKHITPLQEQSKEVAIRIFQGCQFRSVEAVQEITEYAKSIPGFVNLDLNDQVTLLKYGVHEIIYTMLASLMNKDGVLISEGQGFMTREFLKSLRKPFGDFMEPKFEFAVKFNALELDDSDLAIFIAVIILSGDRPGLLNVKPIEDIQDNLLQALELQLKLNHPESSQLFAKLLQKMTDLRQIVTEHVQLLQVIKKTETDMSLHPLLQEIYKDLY
Chain of Estrogen receptor (Homo sapiens) (P03372 whole entry, looked up): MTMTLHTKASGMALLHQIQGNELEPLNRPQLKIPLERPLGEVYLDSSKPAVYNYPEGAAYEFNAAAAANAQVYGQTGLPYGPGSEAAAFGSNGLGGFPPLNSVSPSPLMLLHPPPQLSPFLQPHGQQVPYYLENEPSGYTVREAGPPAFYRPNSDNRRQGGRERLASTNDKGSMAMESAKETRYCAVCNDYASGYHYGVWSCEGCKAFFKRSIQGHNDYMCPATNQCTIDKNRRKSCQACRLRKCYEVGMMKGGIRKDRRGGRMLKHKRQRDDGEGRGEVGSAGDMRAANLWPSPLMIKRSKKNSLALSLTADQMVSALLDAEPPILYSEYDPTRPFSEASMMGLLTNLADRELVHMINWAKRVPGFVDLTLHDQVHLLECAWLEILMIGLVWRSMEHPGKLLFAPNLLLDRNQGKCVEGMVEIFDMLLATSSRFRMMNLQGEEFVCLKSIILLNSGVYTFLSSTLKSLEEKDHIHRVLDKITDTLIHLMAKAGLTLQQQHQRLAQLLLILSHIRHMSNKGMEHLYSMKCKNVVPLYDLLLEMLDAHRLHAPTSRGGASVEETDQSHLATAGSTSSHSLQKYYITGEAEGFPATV
Chain of Aromatase (Homo sapiens) (P11511 whole entry, looked up): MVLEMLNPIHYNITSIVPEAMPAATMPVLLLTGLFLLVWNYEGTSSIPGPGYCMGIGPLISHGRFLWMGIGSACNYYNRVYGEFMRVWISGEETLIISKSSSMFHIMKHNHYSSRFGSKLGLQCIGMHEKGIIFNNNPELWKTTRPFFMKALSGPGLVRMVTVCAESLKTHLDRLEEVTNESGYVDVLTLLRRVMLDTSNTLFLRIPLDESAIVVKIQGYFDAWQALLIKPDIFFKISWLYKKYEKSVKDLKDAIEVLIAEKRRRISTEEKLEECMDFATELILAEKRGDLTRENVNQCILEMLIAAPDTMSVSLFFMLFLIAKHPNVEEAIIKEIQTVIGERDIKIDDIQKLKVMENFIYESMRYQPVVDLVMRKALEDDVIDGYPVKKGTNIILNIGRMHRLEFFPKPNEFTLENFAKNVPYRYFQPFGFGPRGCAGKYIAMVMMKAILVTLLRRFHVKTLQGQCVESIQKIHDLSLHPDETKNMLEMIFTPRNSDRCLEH

Cc1c(F)c(N2CCNC(C)C2)cc2c1c(=O)c(C(=O)O)cn2C1CC1 (stereo unspecified)
inactive: Potency [1] | Potency [2] | Potency [3] | Potency [4] | Potency [5] | Potency (Aromatase (Homo sapiens)) | Potency [6] | Potency [7] | Potency [8] | Potency [9] | Potency [10] | Potency [11] | Potency [12]

Fc1ccc(C(c2ccc(F)cc2)N2CCNCC2)cc1
active: Potency [9] 26.6 µM | Potency [10] 16.8 µM | Potency [11] 15 µM

Cc1cccc(C)c1NC(=O)c1ccc(N)cc1
inactive: Potency [13] | Potency [9] | Potency [14] | Potency [10] | Potency [11] | Potency [12]

Cc1c(N)cccc1C(F)(F)F
inactive: Potency [13] | Potency [9] | Potency [14] | Potency [10] | Potency [11] | Potency [12]

COC1=C(OC)C(=O)C(CCCCCCCCCCO)=C(C)C1=O
inactive: Potency [2] | Potency [3] | Potency [5] | Potency [7] | Potency [8] | Potency [9] | Potency [14] | Potency [10] | Potency [12]
active: Potency (Aromatase (Homo sapiens)) 29.8 µM

C/C=C/C=C/COC(=O)C(C)C
active: Potency (Aromatase (Homo sapiens)) 68.6 µM | Potency [14] 61.1 µM
inactive: outcome [15] | Potency [2] | Potency [5] | Potency [7] | Potency [8] | Potency [10]

CN(C)CCN1CCN(c2cccc(Cl)c2)C1=O
inactive: Potency [9] | Potency [14] | Potency [10] | Potency [11] | Potency [12]

O=C1OC2(c3ccc(O)cc3Oc3cc(O)ccc32)c2ccc(N=C=S)cc21
inactive: Potency [16] | outcome [15] | Potency [2] | Potency [5] | Potency (Aromatase (Homo sapiens)) | Potency [6] | Potency [7] | Potency [8] | Potency [9] | Potency [10] | Potency [11]

C#C[C@]1(O)CC[C@H]2[C@@H]3[C@H](C)CC4=C(CCC(=O)C4)[C@H]3CC[C@@]21C
active: Potency [16] 26.6 µM | Potency [3] 0.0134 µM [inconclusive] | Potency [4] 0.0038 µM | Potency [14] 23.7 µM
inactive: Potency [2] | Potency [17] | Potency [5] | Potency (Aromatase (Homo sapiens)) | Potency [6] | Potency [7] | Potency [8] | Potency [9] | Potency [10] | Potency [11]

COc1ccc2c(c1)c(CC(=O)OC/C=C(\C)CC/C=C(\C)CCC=C(C)C)c(C)n2C(=O)c1ccc(Cl)cc1
inactive: Potency [9] | Potency [10]

CC(C)=CCC1=C(O)c2ccccc2C(=O)C1=O
active: Potency [16] 0.171 µM | Potency [5] 54.2 µM | Potency [7] 54.2 µM | Potency [13] 0.772 µM
inactive: outcome [15] | Potency (Aromatase (Homo sapiens)) | Potency [10] | Potency [11] | Potency [12]

O=C(c1ccc(O)c(O)c1)c1ccc(O)cc1O
active: Potency [1] 34.6 µM [inconclusive] | Potency [3] 3.46 µM [inconclusive] | Potency [4] 3.85 µM | Potency [7] 5.44 µM
inactive: outcome [15] | Potency [2] | Potency [17] | Potency [6] | Potency [18] | Potency [13] | Potency [9] | Potency [10] | Potency [11]

CCC(C)n1ncn(-c2ccc(N3CCN(c4ccc(OC[C@H]5CO[C@](Cn6cncn6)(c6ccc(Cl)cc6Cl)O5)cc4)CC3)cc2)c1=O (stereo partly specified)
inactive: Potency [2] | Potency [3] | Potency [5] | Potency (Aromatase (Homo sapiens)) | Potency [6] | Potency [7] | Potency [8] | Potency [18] | Potency [13] | Potency [9] | Potency [10] | Potency [11]

OC12N=C(c3ccccc3)SC1Cc1cc(Cl)ccc12 (stereo unspecified)
inactive: Potency [2] | Potency [3] | Potency [5] | Potency (Aromatase (Homo sapiens)) | Potency [6] | Potency [9] | Potency [10] | Potency [11]
active: Potency [16] 61.1 µM | Potency [1] 54.9 µM [inhibitor] | Potency [4] 27.3 µM | Potency [7] 24.3 µM

CN(C)Cc1cc(C(C)(C)C)c(O)c(C(C)(C)C)c1
inactive: outcome [15] | Potency [2] | Potency (Aromatase (Homo sapiens)) | Potency [6] | Potency [8] | Potency [18] | Potency [9] | Potency [10] | Potency [11] | Potency [12]
active: Potency [14] 27.3 µM

O=C(O)CN(CCN(CC(=O)O)CC(=O)O)CC(=O)O
inactive: Potency [2] | Potency [5] | Potency (Aromatase (Homo sapiens)) | Potency [6] | Potency [7] | Potency [8] | activity change, negative = cytotoxicity [9] 4.6% [at 2.7 µM] | activation [14] -0.355% [at 3.74 µM] | viability change, negative = cytotoxic [10] -5.36% [at 3.74 µM] | activity change, negative = cytotoxicity [11] 20.3% [at 2.7 µM] | activation [12] 0.0247% [at 2.7 µM]

S=C([S-])NCCNC(=S)[S-].S=C([S-])NCCNC(=S)[S-].[Mn+2].[Zn+2]
active: Potency [14] 4.73 µM
inactive: outcome [15] | Potency (Aromatase (Homo sapiens)) | Potency [6] | Potency [7] | Potency [11]

CC1=CCC(=C(C)C)CC1
active: Potency [4] 68.6 µM
inactive: Potency [1] | Potency [2] | Potency [3] | Potency [5] | Potency (Aromatase (Homo sapiens)) | Potency [6] | Potency [7] | Potency [8] | Potency [18] | Potency [9] | Potency [11] | Potency [12]

CCCCCC(C)OC(=O)COc1ccc(Cl)c2cccnc12 (stereo unspecified)
inactive: outcome [15] | Potency [3] | Potency [4] | Potency [17] | Potency [5] | Potency [6] | Potency [9] | Potency [14] | Potency [10] | Potency [11]

CCC(=O)C(=O)CC
inactive: outcome [15] | Potency [2] | Potency [5] | Potency [8] | Potency [12]

CCCC(=O)OCOC(=O)C1=C(C)NC(C)=C(C(=O)OC)C1c1cccc(Cl)c1Cl (stereo unspecified)
inactive: Potency [13] | Potency [9] | Potency [12]

O=C(O)Cc1ccc2c(c1)C(=O)c1ccccc1CO2
inactive: Potency [10] | Potency [11] | Potency [12]

CC[C@H](C)COC(=O)/C=C/c1ccc(N=Cc2ccc(OC)cc2)cc1
inactive: outcome [15] | Potency [3] | Potency [5] | Potency [7] | Potency [18] | Potency [10] | Potency [12]
active: Potency [4] 2.73 µM

CC(C)=CCNc1ncnc2c1ncn2[C@@H]1O[C@H](CO)[C@@H](O)[C@H]1O
inactive: Potency [12]
active: Potency [9] 9.44 µM

CC/C=C\CCCCCO
inactive: Potency [16] | outcome [15] | Potency [2] | Potency [5] | Potency [8] | Potency [9] | Potency [14] | Potency [10] | Potency [11] | Potency [12]
